Data on eleven compounds can be found in PubChem BioAssay (NCI).

The panel holds about 83,000 compounds, 20% with a hit somewhere; the sample as a whole holds those more often.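 The test compound was applied at a single concentration to cells in 96-well plates for 48 hours, and percent growth was recorded.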 A number with no mark means an inactive call. Calls of active or inactive are those of the source. Rule for the calls: active = growth percent below 10; inactive = the rest.

The test system of this experiment is T-47D breast. The experiment is described as follows: NCI-60 one-dose screen, 48 h (100 = growth as untreated, 0 = no growth, -100 = all killed). The following applies: 10 µM unless noted.
For the compound `O=C(c1ccccc1)C(c1c[nH]c2ccccc12)c1c[nH]c2ccccc12`, the growth is 58%. In the case of `CC1(C)CC[C@]2(C(=O)Nc3ccc(Br)cc3)CC[C@]3(C)C(=CCC4[C@@]5(C)C[C@@H](O)[C@H](O)[C@@](C)(CO)C5CC[C@]43C)C2C1` (stereo partly specified), the growth was -9.58% (active). As for `CC(/C=C1\SC(=S)N(CCCC(=O)NC(CC(C)C)C(=O)O)C1=O)=C\c1ccccc1` (stereo unspecified), the growth was 89.7%. For `Cn1cc(-c2cc(N)n3nc(-c4cn(C)c5ccccc45)cc3n2)c2cc(Br)ccc21` the value was -37.7% (active). With `Cc1ccc(NCC(=O)Cn2cc(COc3ccc(C=Nc4cnc5ccccc5c4)cc3)nn2)cc1` the figure was 105%; with `Cc1ccc([C@H]2C(C(=O)c3ccc(Cl)cc3)C3(N[C@@H]2c2ccccc2)C(=O)Nc2ccc(Cl)cc23)cc1` (stereo partly specified), 31.6%; with `Cc1cc2nc3c4ccccc4n(CCNCCN(C)C)c3nc2cc1C`, 52.2%. On to `Cc1ccccc1[C@H]1C(C(=O)c2ccc(Cl)cc2)C2(N[C@@H]1c1ccccc1)C(=O)Nc1ccc(Br)cc12` (stereo partly specified), for which the growth was 22.6%. With `CC(C)c1sc(NC(=O)c2cc(NC(=O)c3cc(NC(=O)c4cscn4)cn3C)cn2C)nc1C(=O)NCCCN(C)C` the figure was 13%.

`CC(=O)OC[C@@]1(C)C2CC[C@]3(C)C(CC=C4C5CC(C)(C)CC[C@]5(C(=O)Nc5ccc(C)cc5)CC[C@]43C)[C@@]2(C)C[C@@H](OC(C)=O)[C@@H]1OC(C)=O` (stereo partly specified): the growth is 17.5%.

Take `O=C1CC(Sc2n[nH]c(-c3ccncc3)n2)C(=O)N1c1ccc(Br)cc1` (stereo unspecified): the growth was 94.5%.
